Hit rate of the full screen: of about 360,000 compounds, about 1,800 (0.5%) were called active. The sample holds actives, similar compounds and a random draw of the others, so the mix is not that of the screen.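 Rule for the calls: active = mean inhibition of at least 75% with every replicate also reaching 75%; inconclusive = mean inhibition at least 75% but some replicate below; inactive = mean inhibition below 75%.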

The nature of the test: reduction of Shn3 3'UTR firefly luciferase signal, primary screen, Schnurri-3 inhibitor project, cell-based, Clone20 osteoblasts, set 2 (AID 588674).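 Note: 0% = median of neutral control wells and 100% = pilot-screen positive control compound.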 The following applies: Clone20 osteoblast Shn3 3'UTR firefly luciferase, 24 h; at 12.5 µM; hits give high values.
What is called inhibition is the relative decrease from the control value, in per cent. As for `CCS(=O)(=O)Nc1ccc(C(=O)NCCSc2ccccc2)cc1`, the inhibition is -6.43% (inactive).

As for `O=C(/C=C/c1ccc([N+](=O)[O-])cc1)NCCSCc1ccco1`, the inhibition is -1.26% (inactive).

Turning to `N#Cc1c(-c2ccccc2)nc(SCc2cccc(C(F)(F)F)c2)[nH]c1=O`, the inhibition was -18.7% (inactive).

In the case of `O=C(Cc1ccccc1)NNC(=O)C1CCN(c2ncccn2)CC1`, the inhibition was -8.28% (inactive).

For the compound `OCCCNc1nccc(-c2cc(Nc3cccc(Cl)c3)ncn2)n1`, the inhibition is 96.3% (active).

For the compound `O=C(O)C(=Cc1ccc([N+](=O)[O-])cc1)CCc1ccccc1`, the inhibition is -2.04% (inactive).

As for `O=c1c2ccccc2nc2n1C(CSCc1ccccc1)CS2` (stereo not given), the inhibition was 76.2% (inactive).

`COc1ccccc1/C=C/C=N/n1c(-c2ccc(Cl)cc2Cl)n[nH]c1=S`: the inhibition was -1.5% (inactive).

Turning to `Cc1ccc(COc2ccc(C(=O)NN)cc2)cc1`, the inhibition is -0.097% (inactive).

Take `C=CCn1c(C)cc(C2=NNC(=NCC)SC2)c1C`: the inhibition was 91% (active).

`Cc1cc(C)nc(SC(C)C(=O)N/N=C/c2cccs2)n1` (stereo not given): the inhibition is 4.78% (inactive).

`O=C(CCNS(=O)(=O)c1cccs1)N1CCN(c2ccc(F)cc2)CC1`: the inhibition was -1.48% (inactive).

As to `O=C(Nc1ccc(Cl)c(C(F)(F)F)c1)C1Cc2c(-c3ccccc3Oc3ccccc3)ccnc2O1` (stereo not given), the inhibition was 17.7% (inactive).

Turning to `NC(=O)C1CCN(Cc2nc3c(Br)cc(Br)cc3c(=O)[nH]2)CC1`, the inhibition was 9.29% (inactive).

Consider `O=C1c2ccccc2[C@@H]2C[C@@H](O)[C@H](Nc3ccccc3Cl)CCN12`, for which the inhibition was 55.5% (inactive).

As to `O=C(NC1=NCCS1)c1ccc(Cl)s1`, the inhibition is -84.7% (inactive).

For the compound `NC(=O)C1CCN(C(=O)c2cc(S(=O)(=O)N3CCN(c4ccccc4)CC3)ccc2Cl)CC1`, the inhibition is -11.1% (inactive).

On to `Cc1ccc(S(=O)(=O)CCC(=O)Nc2nnc(CC(C)C)s2)cc1`, for which the inhibition was -5.29% (inactive).

For `CCOC(=O)c1c(C)[nH]c2c1-c1ccccc1C(=O)C2=O`, the inhibition is 95.4% (active).

As for `COc1cncc(-c2cnc3sc(NCCc4ccccn4)nn23)c1`, the inhibition is 21.9% (inactive).

`Cc1cc(=O)oc2cc(OC(C)C(=O)Nc3ccc(N4CCOCC4)cc3)ccc12` (stereo not given): the inhibition is 10% (inactive).

As to `COc1ccc(C)cc1-n1nnnc1SCC(=O)c1cc(C)n(Cc2ccco2)c1C`, the inhibition is 3.21% (inactive).

On to `Cc1c(NC(=O)CSc2cccc3cccnc23)c(=O)n(-c2ccccc2)n1C`, for which the inhibition was 19.9% (inactive).

For the compound `O=C(NC1=CC(=O)c2ccccc2C1=O)c1ccccc1`, the inhibition is 93.6% (active).

On to `CC(=O)Nc1ccc(N2C(=O)CCC2=O)cc1C`, for which the inhibition was -1.51% (inactive).

As for `Cc1csc(NC(=O)CSc2nc(=O)cc(N)n2-c2ccc(F)cc2)n1`, the inhibition was -11% (inactive).

Consider `COc1ccccc1N1CCN(/N=C\C(Br)=C\c2ccccc2)CC1`, for which the inhibition is 39.8% (inactive).

Turning to `CC1CC(NC(=S)N(C)C)CC(C)(C)C1` (stereo not given), the inhibition is -11.6% (inactive).

On to `COc1ccc(CC(N)c2csc(NC(=O)Cc3ccccc3)n2)cc1` (stereo not given), for which the inhibition is -16.8% (inactive).

On to `CCn1nc(C(=O)Nc2ccc(N3CCOCC3)cc2)c2ccccc2c1=O`, for which the inhibition was 5.09% (inactive).

As for `Cc1cccc(CS(=O)(=O)c2ncc(Cl)c(C(=O)Nc3ccc(F)cc3)n2)c1`, the inhibition was 95.8% (active).

In the case of `Cc1cc2nc(-c3ccco3)c(Cc3cccc(F)c3)n2c(C)c1Br`, the inhibition is 54.3% (inactive).

With `Cc1ccc(C)c(NC(=O)CSc2nnc(Cc3cccn3C)n2-c2ccc(F)cc2)c1`, the inhibition is 7.47% (inactive).

`Cc1ccc2nc(-c3ccc(Br)cc3)cn2c1`: the inhibition is 23.5% (inactive).

For `Cn1c(SCC(=O)N2CCOCC2)nnc1-c1ccc2ncccc2c1`, the inhibition is -2.77% (inactive).

Consider `C/C=C(/C)C(=O)OC1Cc2c(ccc3ccc(=O)oc23)OC1(C)C` (stereo not given), for which the inhibition was 17.3% (inactive).

On to `CC1(C)C2CCC1(C)C(OC(=O)c1ccc(O)cc1)C2` (stereo not given), for which the inhibition is 21.8% (inactive).

With `COc1ccc(-c2ccc(Nc3ccc(S(=O)(=O)N4CCCC4)cc3)nn2)cc1OC`, the inhibition was 91.7% (active).

On to `CCCCNc1nc2c(c(=O)n(C)c(=O)n2C)n1Cc1cccc(OC)c1`, for which the inhibition was 86.7% (active).

Regarding `Clc1ccc(Cl)c(Oc2ccc(Oc3nc(Cl)ccc3Cl)cc2)n1`, the inhibition was -2.29% (inactive).

In the case of `COC(=O)c1c(NC(=O)c2ccc(S(=O)(=O)N3CCOCC3)cc2)sc2c1CCN(C(C)C)C2`, the inhibition was -14% (inactive).

On to `CC(=O)Nc1cccc(C(=O)OCC(=O)NCc2cc(C)c(O)c(C)c2)c1`, for which the inhibition is -47.1% (inactive).

Turning to `CN(CC(=O)NCc1ccncc1)S(=O)(=O)c1ccc(Br)cc1`, the inhibition was 7.05% (inactive).

`O=C(COC(=O)C1CC2CCCC(C1)C2=O)NC(=O)c1ccccc1` (stereo not given): the inhibition is 14.5% (inactive).

As for `CCCCC(=O)NC(c1ccc(OC)c(OC)c1)c1ccc2cccnc2c1O` (stereo not given), the inhibition was 87.9% (active).

As to `Cc1cc(=O)oc2cc(OCC(=O)N3CCN(c4ccc(F)cc4)CC3)c(Cl)cc12`, the inhibition was 4.64% (inactive).

On to `O=C1C=C(c2ccnc3cc(Cl)ccc23)C[C@@H](c2ccc3c(c2)OCO3)C1`, for which the inhibition is 85.5% (active).

As to `O=C(CCS(=O)(=O)c1ccccc1)NC1CCCC1`, the inhibition is -23.2% (inactive).

Regarding `COc1ccc(-n2c(C)nn(CC3CC3)c2=O)cc1`, the inhibition is 0.917% (inactive).

Turning to `NC(=O)CSc1nnc(NC(=O)c2ccc(Br)o2)s1`, the inhibition is -19.4% (inactive).

As to `C=CCn1c(=O)c2ccccc2n2c(SCC(=O)N3CCCc4ccccc43)nnc12`, the inhibition was -3.54% (inactive).

Regarding `C/C(=N\NC(=O)C1(C)CC1(Br)Br)c1ccc(C)cc1C` (stereo not given), the inhibition is 8.35% (inactive).

As to `CC[C@H]1CN2CCc3cc(OC)c(OC)cc3[C@@H]2C[C@@H]1C[C@H]1NCCc2cc(OC)c(OC)cc21`, the inhibition is 94.7% (active).

Take `COc1ccc(CC(N)c2csc(NC(=O)NC(c3ccccc3)c3ccccc3)n2)cc1` (stereo not given): the inhibition is 80.7% (inactive).

In the case of `CCOc1ccc(C(CCc2ccccc2)NC(=O)c2ccc(OC)c(OC)c2)cc1OCC` (stereo not given), the inhibition was 20% (inactive).

The record behind these values is PubChem BioAssay AID588674 (Broad Institute, 2011).
